From PubChem BioAssay come the findings set out here.

“And” between values parts separate entries of the source, which are not always exact repeats. Equal values may be shown once. More than one record can exist for a structure, and the calls need not agree. The source made the active and inactive calls.

A short description of assay [1]: binders of probe aFSTL3 on microarray, primary screen, stem cell growth factor project, biochemical, small-molecule microarray, fluorescence 635/667 (AID 1064).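 Also: measures binding of the biotinylated anti-FSTL3 antibody to printed compounds.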 Particulars: higher = more signal.
The nature of assay [2]: binders from COS7 lysate, DM2A8 probe, primary screen, torsin A project, cell lysate, small-molecule microarray, fluorescence 635/667 (AID 1065). Particulars: higher = more signal, COS7 lysate expressing mutant human TOR1A.
Assay [3] in a line: binders of probe aFGF2 on microarray, primary screen, stem cell growth factor project, biochemical, small-molecule microarray, fluorescence 635/667 (AID 1067).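 Also: measures binding of biotinylated aFGF2 protein to printed compounds on slides; z-score merges feature fluorescence and signal-to-noise across triplicate slides.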 Particulars: higher = more signal.
The nature of assay [4]: binders of probe aFGF10 on microarray, primary screen, stem cell growth factor project, biochemical, small-molecule microarray, fluorescence 635/667 (AID 1071).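 Also: score merges 667 nm spot intensity and signal to noise from triplicate slides.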 Particulars: higher = more signal.
For assay [5], the target named is Neurogenic locus notch homolog protein 2 (Homo sapiens) (UniProt Q04721). As to the kind of experiment: Notch2 binders on small-molecule microarrays, primary screen, biochemical, small-molecule microarray, 635 nm fluorescence, stem cell growth factors (AID 1073). Particulars: Notch2 binding, higher = more signal.
Sequence of Neurogenic locus notch homolog protein 2 (Homo sapiens) (Q04721 whole entry, looked up, canonical isoform): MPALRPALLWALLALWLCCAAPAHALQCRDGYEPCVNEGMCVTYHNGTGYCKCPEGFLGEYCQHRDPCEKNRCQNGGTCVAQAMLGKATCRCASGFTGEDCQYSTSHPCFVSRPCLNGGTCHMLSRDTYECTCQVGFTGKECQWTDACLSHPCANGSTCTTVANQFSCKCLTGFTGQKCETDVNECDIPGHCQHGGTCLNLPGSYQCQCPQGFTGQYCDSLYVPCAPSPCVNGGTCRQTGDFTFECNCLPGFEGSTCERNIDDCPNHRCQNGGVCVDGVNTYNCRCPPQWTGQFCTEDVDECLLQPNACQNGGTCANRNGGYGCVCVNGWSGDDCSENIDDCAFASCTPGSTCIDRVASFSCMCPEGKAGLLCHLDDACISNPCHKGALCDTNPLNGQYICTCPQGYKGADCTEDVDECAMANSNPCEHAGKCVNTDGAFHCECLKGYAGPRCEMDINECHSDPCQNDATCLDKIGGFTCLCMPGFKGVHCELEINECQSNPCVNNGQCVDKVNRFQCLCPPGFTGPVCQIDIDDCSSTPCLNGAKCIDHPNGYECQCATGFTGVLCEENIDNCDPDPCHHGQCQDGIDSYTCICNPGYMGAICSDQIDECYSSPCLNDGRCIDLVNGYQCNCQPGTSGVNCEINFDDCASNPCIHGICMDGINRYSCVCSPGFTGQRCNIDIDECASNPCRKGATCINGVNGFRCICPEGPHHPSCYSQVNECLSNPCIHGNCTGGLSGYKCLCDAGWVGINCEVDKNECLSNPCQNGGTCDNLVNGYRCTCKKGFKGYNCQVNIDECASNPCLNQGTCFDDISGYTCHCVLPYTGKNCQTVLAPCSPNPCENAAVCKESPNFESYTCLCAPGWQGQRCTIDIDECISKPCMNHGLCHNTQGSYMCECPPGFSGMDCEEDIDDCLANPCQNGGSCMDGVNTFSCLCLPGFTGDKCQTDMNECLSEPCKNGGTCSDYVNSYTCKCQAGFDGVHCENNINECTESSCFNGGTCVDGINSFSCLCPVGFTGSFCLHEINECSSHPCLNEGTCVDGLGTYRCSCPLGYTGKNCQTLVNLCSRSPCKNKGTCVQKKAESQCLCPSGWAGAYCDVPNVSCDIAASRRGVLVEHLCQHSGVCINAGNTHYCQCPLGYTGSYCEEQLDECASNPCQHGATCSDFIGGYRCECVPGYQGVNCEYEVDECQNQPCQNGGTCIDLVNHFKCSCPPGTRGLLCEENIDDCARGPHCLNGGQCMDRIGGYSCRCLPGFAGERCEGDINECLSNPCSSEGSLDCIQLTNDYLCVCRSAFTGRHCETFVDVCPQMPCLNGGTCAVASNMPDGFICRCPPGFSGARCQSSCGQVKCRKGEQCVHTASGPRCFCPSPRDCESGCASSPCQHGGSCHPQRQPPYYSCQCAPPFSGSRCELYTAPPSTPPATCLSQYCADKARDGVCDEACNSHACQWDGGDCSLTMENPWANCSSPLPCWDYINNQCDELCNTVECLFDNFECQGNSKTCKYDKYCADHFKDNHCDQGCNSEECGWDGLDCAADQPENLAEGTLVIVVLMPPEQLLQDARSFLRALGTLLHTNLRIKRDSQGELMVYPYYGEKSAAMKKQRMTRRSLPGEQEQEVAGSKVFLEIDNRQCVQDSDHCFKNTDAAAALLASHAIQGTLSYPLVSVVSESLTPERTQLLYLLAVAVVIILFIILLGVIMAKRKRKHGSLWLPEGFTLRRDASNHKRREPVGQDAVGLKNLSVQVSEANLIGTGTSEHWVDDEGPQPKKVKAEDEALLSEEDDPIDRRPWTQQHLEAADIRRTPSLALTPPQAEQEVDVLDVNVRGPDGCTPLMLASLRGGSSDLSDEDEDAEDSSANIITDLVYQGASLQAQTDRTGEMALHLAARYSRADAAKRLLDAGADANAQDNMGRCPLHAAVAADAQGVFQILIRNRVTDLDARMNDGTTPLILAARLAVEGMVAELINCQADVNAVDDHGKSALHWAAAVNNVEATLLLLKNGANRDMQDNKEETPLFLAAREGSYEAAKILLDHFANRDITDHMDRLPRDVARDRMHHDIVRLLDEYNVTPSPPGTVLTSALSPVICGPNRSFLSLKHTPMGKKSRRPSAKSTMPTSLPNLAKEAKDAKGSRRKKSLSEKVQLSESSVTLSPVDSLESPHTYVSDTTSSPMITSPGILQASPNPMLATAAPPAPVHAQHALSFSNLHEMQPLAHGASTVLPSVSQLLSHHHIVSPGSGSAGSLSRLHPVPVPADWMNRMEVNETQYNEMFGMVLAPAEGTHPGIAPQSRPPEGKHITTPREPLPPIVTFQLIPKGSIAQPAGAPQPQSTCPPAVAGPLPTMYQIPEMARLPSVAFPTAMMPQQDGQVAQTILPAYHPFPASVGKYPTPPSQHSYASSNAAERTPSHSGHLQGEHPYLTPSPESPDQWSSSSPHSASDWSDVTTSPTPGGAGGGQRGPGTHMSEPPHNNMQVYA
Assay [6] deals with Pro-neuregulin-1, membrane-bound isoform (Homo sapiens) (UniProt Q02297). As to the kind of experiment: NRG1 binders on small-molecule microarrays, primary screen, psychiatric disease protein project, biochemical, small-molecule microarray, fluorescence 635/667 (AID 1075).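 Also: score combines 667 nm spot fluorescence with signal to noise.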 The following applies: NRG1 binding, 635 nm fluorescence, higher = more signal.
Sequence of Pro-neuregulin-1, membrane-bound isoform (Homo sapiens) (Q02297 whole entry, looked up, the tested form may be a part, canonical isoform): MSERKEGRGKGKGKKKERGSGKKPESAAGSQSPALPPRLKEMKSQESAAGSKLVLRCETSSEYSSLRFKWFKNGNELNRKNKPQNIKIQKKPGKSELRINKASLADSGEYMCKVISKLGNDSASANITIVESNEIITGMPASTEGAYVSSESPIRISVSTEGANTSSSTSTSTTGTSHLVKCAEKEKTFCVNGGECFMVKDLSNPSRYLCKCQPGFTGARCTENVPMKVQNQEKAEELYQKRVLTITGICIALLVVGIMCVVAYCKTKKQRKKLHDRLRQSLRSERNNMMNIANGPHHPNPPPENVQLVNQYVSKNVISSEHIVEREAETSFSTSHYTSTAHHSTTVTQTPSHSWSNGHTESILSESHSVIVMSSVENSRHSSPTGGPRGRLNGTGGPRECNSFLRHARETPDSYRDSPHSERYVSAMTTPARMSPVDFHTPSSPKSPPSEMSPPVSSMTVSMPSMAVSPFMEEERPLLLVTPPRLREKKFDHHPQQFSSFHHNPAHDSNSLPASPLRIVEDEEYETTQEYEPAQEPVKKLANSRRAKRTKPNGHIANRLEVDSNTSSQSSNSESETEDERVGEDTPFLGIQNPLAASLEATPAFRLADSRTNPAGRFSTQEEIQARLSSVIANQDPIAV
Assay [7] concerns Neuregulin-1 EGF-like domain. In words: binders of neuregulin-1 EGF-like domain, primary screen, biochemical, small-molecule microarray, 635 nm fluorescence (AID 1081).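 Also: binding of the protein to compounds printed on small-molecule microarray slides.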 Particulars: small-molecule microarray binding, higher = more signal.
The nature of assay [8]: FRG1 promoter luciferase signal modulators, primary screen, FRG1 inhibition for FSHD, cell-based, C2C12 myotubes, firefly/Renilla luciferase, luminescence (AID 1084). The following applies: higher = more signal, called active from +8 up or from −8 down.
A short description of assay [9]: binders of probe aFST on microarray, primary screen, stem cell growth factor project, biochemical, small-molecule microarray, fluorescence 635/667 (AID 1086).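 Also: score merges 667 nm fluorescence with signal-to-noise of each printed compound spot.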 Particulars: higher = more signal.
A short description of assay [10]: binders of probe aHhip on microarray, primary screen, stem cell growth factor project, biochemical, small-molecule microarray, fluorescence 635/667 (AID 1087).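 Also: score merges spot fluorescence at 667nm with spot signal to noise ratio.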 The following applies: higher = more signal.
In assay [11] the test system is PRMT1 (protein arginine N-methyltransferase 1). In words: PRMT1 binders on small-molecule microarrays, primary screen, biochemical, small-molecule microarray, 635 nm fluorescence (AID 1088).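 Also: binding of Prmt1 protein to compounds spotted on small-molecule microarray slides.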 The following applies: small-molecule microarray binding, higher = more signal.
The nature of assay [12]: yeast growth modulation, basal conditions, primary screen, YJM789 clinical isolate, OD600, 24 h (AID 1089).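 Also: growth of clinical yeast isolate S. cerevisiae YJM 789 seeded 1000 cells per well; test concentration not given here.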 Particulars: S. cerevisiae YJM789 growth, higher = more signal, called active from +8 up or from −8 down.
The nature of assay [13]: fission yeast growth modulation, primary screen, strain 972, OD600, 24 h, no modulator (AID 1090).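 Also: basal condition with compound alone and no growth modifier present; test concentration not given here.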 Particulars: S. pombe 972 growth, higher = more signal, called active from +8 up or from −8 down.
The nature of assay [14]: S. cerevisiae growth modulation with rapamycin, primary screen, strain BY4716, OD600, 96 h (AID 1091). Also: test concentration not given here. Particulars: higher = more signal, called active from +8 up or from −8 down.
Assay [15] has as its target Torsin-1A-interacting protein 2 (Homo sapiens) (UniProt Q8NFQ8). As to the kind of experiment: LULL1 binders on small-molecule microarray, primary screen, cell lysate, human LULL1 lysate, 635/667 nm fluorescence (AID 1092).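 Also: probe is lysate of COS7 cells overexpressing human LULL1; score merges per-feature 667 nm fluorescence with signal-to-noise.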 The following applies: hLULL1 lysate binding, 635 nm fluorescence, higher = more signal.
The nature of assay [16]: E. coli growth modulation, two-sided OD650, primary screen, E. coli filamentation project, strain DRC41, 24 h (AID 1093).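 Also: MC1000 strain lacking acrAB efflux and sulA so SOS filamentation is blocked; test concentration not given here.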 The following applies: OD650, 24 h, higher = more signal, called active from +8 up or from −8 down.
A short description of assay [17]: small-molecule microarray binders of probe aLefty2, primary screen, biochemical, biotinylated probe, 635/667 nm fluorescence (AID 1094).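 Also: score merges spot fluorescence near 667 nm with spot signal-to-noise ratio.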 Particulars: higher = more signal.
In assay [18] the test system is Noggin (protein binding on small-molecule microarray). In words: Noggin binders on small-molecule microarray, primary screen, biochemical, 635/667 nm fluorescence (AID 1095).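 Also: score merges 667 nm feature fluorescence with signal to noise over triplicate slides.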 The following applies: 635 nm fluorescence, higher = more signal.
Assay [19] addresses Neurogenic locus notch homolog protein 3 (Homo sapiens) (UniProt Q9UM47). In words: NOTCH3 binders on small-molecule microarray, primary screen, biochemical, 635/667 nm fluorescence (AID 1096). Particulars: NOTCH3 binding, 635 nm fluorescence, higher = more signal.
A short description of assay [20]: small-molecule microarray binders of probe aEGFR, primary screen, biochemical, biotinylated probe, 635/667 nm fluorescence (AID 1097).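 Also: probe is a biotinylated anti-EGFR antibody binding compounds printed on slides; score combines fluorescence near 667 nm and signal to noise of each spot.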 Particulars: higher = more signal.

Sequence of Torsin-1A-interacting protein 2 (Homo sapiens) (Q8NFQ8 whole entry, looked up): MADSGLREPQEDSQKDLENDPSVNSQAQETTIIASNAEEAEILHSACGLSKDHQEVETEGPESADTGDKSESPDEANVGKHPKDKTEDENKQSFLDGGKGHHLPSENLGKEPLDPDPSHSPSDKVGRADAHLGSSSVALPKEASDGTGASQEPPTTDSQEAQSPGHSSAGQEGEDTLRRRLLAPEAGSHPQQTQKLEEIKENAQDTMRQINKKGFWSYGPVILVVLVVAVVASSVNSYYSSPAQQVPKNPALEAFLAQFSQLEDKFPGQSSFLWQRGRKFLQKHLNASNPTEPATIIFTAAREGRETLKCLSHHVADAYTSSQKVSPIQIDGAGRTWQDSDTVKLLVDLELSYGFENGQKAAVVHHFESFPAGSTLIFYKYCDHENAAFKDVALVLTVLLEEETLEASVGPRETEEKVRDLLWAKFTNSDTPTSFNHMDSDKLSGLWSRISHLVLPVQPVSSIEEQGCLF

Regarding `COC(=O)C1=C(C)N(Cc2ccccc2)C2=C3C(=O)CCC[C@@H]3[C@@](O)(C(=O)OC)C(=O)N2[C@@H]1c1ccccc1`, the composite z-score was -0.438 and -0.212 in assay [1]; 0.999 and -0.117 in [2]; -0.122 and -0.0125 in assay [3]; 0.482 and 0.544 in assay [4]; 0.723 and 0.6 in assay [5]; -0.046 and -0.158 in [6]. The composite z-score in assay [7] was 0.211 and 0.476; in assay [9], 0.325 and 0.107; in assay [10] it was 0.136 and -0.0994; in [11], 0.749 and -0.121; in assay [15] it was 0.0102 and 0.0556; in assay [17] it was 0.182 and -0.0863. For the same molecule, the composite z-score in assay [18] was 0.637 and 0.433; in assay [19], 0.602 and -0.239; in assay [20] it was -0.177 and 0.108. Moreover, the z-score in assay [8] is -0.403 (inactive) and 0.0176 (inactive); in assay [12], 0.494 (inactive) and -0.978 (inactive); in assay [13], -1.66 (inactive) and -4.18 (inactive); in assay [14] it was -2.01 (inactive) and -2.52 (inactive); in assay [16], 0.821 (inactive) and 0.754 (inactive).
Take `CC(CO)N1C(=O)[C@@H]2C3C(=O)OCCC=C[C@H]3OC23C=CCN(c2ccc(Cl)cc2)C(=O)[C@@H]13` (stereo not given in full): the composite z-score is 0.982 and -0.0072 in assay [1]; -0.821 and -1.3 in assay [2]; -0.0959 and -0.159 in assay [3]; -0.556 and -0.282 in assay [4]; -0.709 and 0.149 in [5]; -0.618 and 2 in assay [6]. Moreover, the composite z-score was 0.923 and 1.44 in assay [7]; -0.91 and 0.118 in [9]; 0.0053 and 0.0092 in assay [10]; -1.06 and 1.32 in assay [11]; -0.81 and 3.57 in assay [15]; 0.149 and -0.0998 in assay [17]. In addition, the composite z-score in [18] was -2.2 and -0.556; in [19], -1.43 and 0.107; in [20] it was -0.186 and -0.0788. Further, the z-score in assay [8] is 0.741 (inactive) and 1.08 (inactive); in assay [12], 1.37 (inactive) and -1.45 (inactive); in assay [13], 0.628 (inactive) and -1.21 (inactive); in assay [14] it was 0.872 (inactive) and -0.713 (inactive); in [16], 0.226 (inactive) and -0.379 (inactive).
In the case of `C=CCN(CCCCC)C(=O)C1N(CCCCCCO)C(=O)C2C(C(=O)O)C3C=CC21O3` (stereo not given), the composite z-score is 1.25 and 0.679 in assay [1]; -0.833 and -1.2 in [2]; -0.2 and -0.248 in assay [3]; -1.43 and -1.82 in assay [4]; -2.1 and -1.82 in [5]; -0.54 and 0.234 in assay [6]. For the same molecule, the composite z-score was 1.07 and 1.32 in [7]; -0.855 and -1.02 in [9]; -0.331 and -0.287 in [10]; 0.19 and -0.725 in [11]; 0.565 and 1.97 in assay [15]; -0.126 and -0.0198 in assay [17]. The composite z-score in assay [18] is -2.33 and -1.76; in [19], -0.968 and -0.32; in [20], -0.322 and -0.32. Further, the z-score is -0.0502 (inactive) and -0.095 (inactive) in [8]; -0.657 (inactive) and -0.677 (inactive) in assay [12]; -0.849 (inactive) and -0.744 (inactive) in assay [13]; -0.44 (inactive) and -0.767 (inactive) in assay [14]; -0.617 (inactive) and -0.541 (inactive) in assay [16].
Turning to `C#CCN1C(/C=C/c2ccccc2)C(=O)OC[C@H]1c1ccccc1` (stereo not given in full), the composite z-score is -0.256 and -0.303 in [1]; 0.184 and 0.348 in assay [2]; -0.0569 and -0.1 in assay [3]; 0.301 and 0.398 in assay [4]; 0.346 and -0.0877 in assay [5]; -0.0907 and 0.365 in assay [6]. In addition, the composite z-score in assay [7] was 0.165 and 0.833; in [9], -0.151 and 0.465; in assay [10], 0.0401 and -0.276; in [11], -0.0815 and 0.365; in [15] it was 0.447 and 2.09; in [17] it was -0.0766 and -0.215. Moreover, the composite z-score in [18] was 0.899 and 0.231; in [19], 0.719 and 0.768; in [20], -0.0304 and -0.0311. Also, the z-score in assay [8] was -1.03 (inactive) and -0.536 (inactive); in assay [12] it was -3.12 (inactive) and -0.539 (inactive); in assay [13], -7.61 (inactive) and -3.7 (inactive); in assay [14], -3.5 (inactive) and -1.57 (inactive); in assay [16], 1.07 (inactive) and 0.53 (inactive).
Take `CCOC(=O)[C@@H]1CC=C2CC1C(=O)N1CCC[C@@H]1[C@H]2O[Si](C)(C)C(C)(C)C` (stereo not given in full): the composite z-score is -0.116 and -0.386 in assay [1]; -0.323 and -0.427 in assay [2]; -0.157 and -0.282 in assay [3]; -0.833 and -1.22 in [4]; -1.16 and -1.46 in assay [5]; -0.653 and -0.709 in assay [6]. Also, the composite z-score was -1.69 and -0.727 in assay [7]; -0.0907 and -1.25 in [9]; -0.0994 and -0.252 in assay [10]; -0.884 and -1.29 in assay [11]; -0.664 and -0.302 in assay [15]; -0.0807 and -0.347 in assay [17]. Moreover, the composite z-score in [18] was -0.462 and -0.414; in assay [19], -0.529 and -2.04; in assay [20], -0.218 and -0.273. In addition, the z-score was 0.678 (inactive) and -1.08 (inactive) in [8]; -0.541 (inactive) and -2.68 (inactive) in assay [12]; -1.43 (inactive) and -19.5 (active) in assay [13]; 0.119 (inactive) and -1.52 (inactive) in assay [14]; -0.988 (inactive) and -0.253 (inactive) in assay [16].
In the case of `CCOC(=O)C[C@H]1[C@H](OC(=O)c2ccccc2-c2ccccc2)[C@@H](NC(=O)Cc2ccc(OC)cc2)c2cc(OCCCO)ccc2N1C(=O)Cc1ccc(OC)cc1`, the composite z-score in assay [1] was 0.169 and 0.18; in assay [2], 0.22 and 0.0916; in assay [3], 0.0811 and -0.0737; in assay [4], 0.473 and -0.0644; in [5], -0.386 and -0.0483; in [6], 0.621 and -0.428. The composite z-score is 0.927 and -0.835 in assay [7]; 0.492 and 0.0474 in [9]; -0.0994 and -0.199 in [10]; 0.407 and -0.949 in [11]; 1.46 and -0.199 in assay [15]; 0.139 and -0.176 in assay [17]. For the same molecule, the composite z-score was 0.0766 and -0.182 in assay [18]; 0.784 and -0.204 in [19]; 0.0084 and -0.142 in assay [20]. In addition, the z-score in [8] is -0.848 (inactive) and -0.382 (inactive); in assay [12], -0.0142 (inactive) and -0.0701 (inactive); in assay [13] it was -0.572 (inactive) and 0.18 (inactive); in [14] it was 0.843 (inactive) and 0.39 (inactive); in assay [16] it was 2.39 (inactive) and -0.335 (inactive).
